The full data set covers some 7,900 targets. This sample favours those with a hit. About 0.6% of all pairs of compound and target were hits. Unmarked numbers belong to inactive results.
Tests used:
Assay in all cases: log2 fold change, soluble protein after heating vs DMSO (PISA); higher = thermal stabilisation; K562 cells, 10 uM, 30 min; active = over 0.2 and 3.5 SD of the protein, either way, in both replicates (recomputed)
[1] = compound: NC(=O)Nc1cc(-c2cccc(F)c2)sc1C(=O)N[C@H]1CCCNC1
Summary of the method: (§1)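 Soluble protein was quantified by TMTpro 16plex LC-MS/MS after channel sums were equalised. It was obtained as the supernatant after 21,000xg for 90 min from pooled aliquots of K562 cells (2×10^6 cells/mL, 10 μM compound, 30 min) heated for 3 min across 48°C-58°C and extracted in PBS with 0.5% NP-40 at 4°C. Thermal stability values are relative to control samples and come from duplicates. They are given as log2 fold changes.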

[2] = compound: NC(=O)c1cnc(N[C@@H]2CCCC[C@@H]2N)nc1Nc1cccc(-n2nccn2)c1
Summary of the method: as §1

[3] = compound: NC1(c2ccc(-c3nc4ccn5c(=O)[nH]nc5c4cc3-c3ccccc3)cc2)CCC1
Summary of the method: as §1

[4] = compound: NCC(=O)Nc1ccc(-n2nc(C(F)(F)F)cc2-c2ccc3c(ccc4ccccc43)c2)cc1
Summary of the method: as §1

[5] = compound: Nc1ccccc1NC(=O)c1ccc(CNC(=O)OCc2cccnc2)cc1 [entinostat]
Summary of the method: as §1

[6] = compound: O=C(CCCCCCC(=O)Nc1ccccc1)NO [vorinostat]
Summary of the method: as §1

[7] = compound: O=C(CCCCCCNC(=O)c1cnc(N(c2ccccc2)c2ccccc2Cl)nc1)NO [citarinostat]
Summary of the method: as §1

[8] = compound: O=C(O)c1ccc2c(c1)nc(Nc1cccc(Cl)c1)c1ccncc12 [silmitasertib]
Summary of the method: as §1

[9] = compound: O=C1NC(=O)C(c2cnc3ccccn23)=C1c1cn2c3c(cc(F)cc13)CN(C(=O)N1CCCCC1)CC2
Summary of the method: as §1

[10] = compound: c1cc(OCCN2CCCCC2)cc(-c2n[nH]c3ccc(-c4nnc[nH]4)cc23)c1
Summary of the method: as §1

[11] = compound: c1cn2cc(-c3ccc4cn[nH]c4c3)nc(Nc3ccc(N4CCOCC4)cc3)c2n1 [entospletinib]
Summary of the method: as §1

Chain of UniProt P15586 (P15586 whole entry, looked up): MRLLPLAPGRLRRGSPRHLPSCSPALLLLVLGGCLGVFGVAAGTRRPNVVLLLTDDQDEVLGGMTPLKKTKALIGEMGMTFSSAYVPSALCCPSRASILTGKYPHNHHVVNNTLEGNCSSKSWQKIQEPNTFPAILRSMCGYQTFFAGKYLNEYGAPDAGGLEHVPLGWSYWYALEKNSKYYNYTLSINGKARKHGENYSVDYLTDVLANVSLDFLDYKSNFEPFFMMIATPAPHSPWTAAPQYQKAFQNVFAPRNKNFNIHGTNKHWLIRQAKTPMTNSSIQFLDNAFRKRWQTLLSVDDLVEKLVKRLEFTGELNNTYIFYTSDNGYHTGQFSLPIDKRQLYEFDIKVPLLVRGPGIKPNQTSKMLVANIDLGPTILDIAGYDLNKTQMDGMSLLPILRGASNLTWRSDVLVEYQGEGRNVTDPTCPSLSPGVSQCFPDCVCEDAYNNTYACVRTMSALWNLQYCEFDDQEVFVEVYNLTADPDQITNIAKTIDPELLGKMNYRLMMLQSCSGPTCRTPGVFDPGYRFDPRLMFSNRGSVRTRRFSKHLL
Chain of UniProt P07686 (P07686 whole entry, looked up): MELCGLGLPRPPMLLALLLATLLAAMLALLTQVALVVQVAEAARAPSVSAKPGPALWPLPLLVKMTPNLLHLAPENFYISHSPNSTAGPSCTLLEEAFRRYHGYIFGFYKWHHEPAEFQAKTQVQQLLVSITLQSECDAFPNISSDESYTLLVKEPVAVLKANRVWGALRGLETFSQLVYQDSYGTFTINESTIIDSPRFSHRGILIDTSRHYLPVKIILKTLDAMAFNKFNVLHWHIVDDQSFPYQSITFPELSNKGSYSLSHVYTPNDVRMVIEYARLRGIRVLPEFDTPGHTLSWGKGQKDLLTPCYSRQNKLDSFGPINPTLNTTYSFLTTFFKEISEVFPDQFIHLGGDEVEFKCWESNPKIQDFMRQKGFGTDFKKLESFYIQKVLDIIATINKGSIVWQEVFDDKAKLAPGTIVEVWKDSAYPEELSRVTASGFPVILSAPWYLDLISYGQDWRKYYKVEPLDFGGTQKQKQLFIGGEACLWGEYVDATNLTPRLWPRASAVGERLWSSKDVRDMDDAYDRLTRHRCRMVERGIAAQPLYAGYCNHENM
Chain of UniProt Q9NP66 (Q9NP66 whole entry, looked up): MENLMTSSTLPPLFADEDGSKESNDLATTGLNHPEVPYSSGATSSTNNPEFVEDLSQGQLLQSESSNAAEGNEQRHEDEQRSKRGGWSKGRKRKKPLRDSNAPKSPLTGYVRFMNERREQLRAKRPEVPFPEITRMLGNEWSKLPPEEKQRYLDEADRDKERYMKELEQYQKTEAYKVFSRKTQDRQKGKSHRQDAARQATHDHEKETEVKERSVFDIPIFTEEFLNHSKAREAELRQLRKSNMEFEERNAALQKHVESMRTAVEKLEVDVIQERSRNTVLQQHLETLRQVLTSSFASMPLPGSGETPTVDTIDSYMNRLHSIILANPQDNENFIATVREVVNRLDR
Chain of UniProt P00390 (P00390 whole entry, looked up): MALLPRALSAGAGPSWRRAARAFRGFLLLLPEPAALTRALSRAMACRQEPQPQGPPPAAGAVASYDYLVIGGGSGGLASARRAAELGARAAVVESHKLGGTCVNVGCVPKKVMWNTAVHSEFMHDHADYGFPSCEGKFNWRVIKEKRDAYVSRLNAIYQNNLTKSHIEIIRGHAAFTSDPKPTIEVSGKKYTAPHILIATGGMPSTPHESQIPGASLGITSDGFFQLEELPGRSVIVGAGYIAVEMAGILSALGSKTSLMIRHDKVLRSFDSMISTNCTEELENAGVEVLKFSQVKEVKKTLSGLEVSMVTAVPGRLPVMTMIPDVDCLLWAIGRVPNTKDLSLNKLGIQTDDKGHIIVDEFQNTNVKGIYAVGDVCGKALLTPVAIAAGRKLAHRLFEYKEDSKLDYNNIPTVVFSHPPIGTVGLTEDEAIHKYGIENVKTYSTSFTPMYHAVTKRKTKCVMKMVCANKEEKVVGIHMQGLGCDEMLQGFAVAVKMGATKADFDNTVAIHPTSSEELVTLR
Chain of UniProt Q92664 (Q92664 whole entry, looked up): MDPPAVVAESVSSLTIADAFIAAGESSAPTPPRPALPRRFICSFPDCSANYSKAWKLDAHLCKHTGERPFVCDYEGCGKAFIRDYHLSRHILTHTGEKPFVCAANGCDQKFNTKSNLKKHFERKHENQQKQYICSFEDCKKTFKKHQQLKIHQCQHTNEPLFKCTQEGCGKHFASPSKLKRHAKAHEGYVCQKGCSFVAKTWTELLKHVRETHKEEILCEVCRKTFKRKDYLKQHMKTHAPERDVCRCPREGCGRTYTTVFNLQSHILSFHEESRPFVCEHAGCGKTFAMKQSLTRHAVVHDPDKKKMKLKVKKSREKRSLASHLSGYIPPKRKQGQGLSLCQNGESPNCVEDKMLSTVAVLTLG
Chain of UniProt P15976 (P15976 whole entry, looked up): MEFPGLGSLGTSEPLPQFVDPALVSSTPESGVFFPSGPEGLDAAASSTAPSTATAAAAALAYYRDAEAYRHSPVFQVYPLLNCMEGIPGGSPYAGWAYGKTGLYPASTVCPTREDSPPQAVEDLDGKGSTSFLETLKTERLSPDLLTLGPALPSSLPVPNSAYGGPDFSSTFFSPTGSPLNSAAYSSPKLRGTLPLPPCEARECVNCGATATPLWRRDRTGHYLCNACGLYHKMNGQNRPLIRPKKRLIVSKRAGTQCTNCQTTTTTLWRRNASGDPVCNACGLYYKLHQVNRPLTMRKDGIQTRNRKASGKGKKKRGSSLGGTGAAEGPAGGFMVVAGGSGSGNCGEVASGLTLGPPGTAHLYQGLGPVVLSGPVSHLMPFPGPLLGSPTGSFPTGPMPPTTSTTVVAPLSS
Chain of UniProt Q6Y7W6 (Q6Y7W6 whole entry, looked up): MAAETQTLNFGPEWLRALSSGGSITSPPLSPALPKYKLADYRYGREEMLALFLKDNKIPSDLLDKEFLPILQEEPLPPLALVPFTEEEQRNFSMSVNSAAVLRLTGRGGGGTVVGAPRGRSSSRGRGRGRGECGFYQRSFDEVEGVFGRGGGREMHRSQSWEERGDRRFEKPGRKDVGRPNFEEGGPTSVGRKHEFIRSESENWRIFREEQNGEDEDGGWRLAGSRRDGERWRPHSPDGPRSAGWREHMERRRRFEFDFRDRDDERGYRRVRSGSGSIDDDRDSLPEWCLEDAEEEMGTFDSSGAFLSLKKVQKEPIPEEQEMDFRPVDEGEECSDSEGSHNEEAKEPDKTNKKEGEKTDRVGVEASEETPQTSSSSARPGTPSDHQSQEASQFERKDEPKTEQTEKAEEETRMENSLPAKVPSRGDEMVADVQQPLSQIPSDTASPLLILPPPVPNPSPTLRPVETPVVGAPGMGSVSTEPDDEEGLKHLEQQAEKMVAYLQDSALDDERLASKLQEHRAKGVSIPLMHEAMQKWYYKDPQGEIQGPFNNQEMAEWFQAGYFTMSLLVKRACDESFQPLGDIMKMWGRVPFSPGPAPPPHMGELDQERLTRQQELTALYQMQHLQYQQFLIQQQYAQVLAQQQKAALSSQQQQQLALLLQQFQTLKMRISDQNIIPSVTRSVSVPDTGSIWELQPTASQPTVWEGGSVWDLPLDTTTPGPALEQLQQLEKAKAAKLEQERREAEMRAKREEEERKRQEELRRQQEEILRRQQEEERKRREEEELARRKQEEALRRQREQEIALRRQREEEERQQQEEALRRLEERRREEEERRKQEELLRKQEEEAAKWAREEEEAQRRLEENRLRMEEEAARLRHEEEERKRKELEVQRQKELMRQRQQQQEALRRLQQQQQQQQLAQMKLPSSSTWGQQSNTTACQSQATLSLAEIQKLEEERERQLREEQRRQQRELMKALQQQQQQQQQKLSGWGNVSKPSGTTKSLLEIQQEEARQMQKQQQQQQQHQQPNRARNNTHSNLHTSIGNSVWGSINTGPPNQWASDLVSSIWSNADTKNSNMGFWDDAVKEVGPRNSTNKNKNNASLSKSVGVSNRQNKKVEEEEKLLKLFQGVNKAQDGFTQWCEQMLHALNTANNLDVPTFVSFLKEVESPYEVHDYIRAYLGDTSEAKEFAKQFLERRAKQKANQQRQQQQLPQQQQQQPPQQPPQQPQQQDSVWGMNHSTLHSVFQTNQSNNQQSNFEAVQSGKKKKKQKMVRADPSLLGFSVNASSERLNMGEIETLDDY
Chain of UniProt P85037 (P85037 whole entry, looked up): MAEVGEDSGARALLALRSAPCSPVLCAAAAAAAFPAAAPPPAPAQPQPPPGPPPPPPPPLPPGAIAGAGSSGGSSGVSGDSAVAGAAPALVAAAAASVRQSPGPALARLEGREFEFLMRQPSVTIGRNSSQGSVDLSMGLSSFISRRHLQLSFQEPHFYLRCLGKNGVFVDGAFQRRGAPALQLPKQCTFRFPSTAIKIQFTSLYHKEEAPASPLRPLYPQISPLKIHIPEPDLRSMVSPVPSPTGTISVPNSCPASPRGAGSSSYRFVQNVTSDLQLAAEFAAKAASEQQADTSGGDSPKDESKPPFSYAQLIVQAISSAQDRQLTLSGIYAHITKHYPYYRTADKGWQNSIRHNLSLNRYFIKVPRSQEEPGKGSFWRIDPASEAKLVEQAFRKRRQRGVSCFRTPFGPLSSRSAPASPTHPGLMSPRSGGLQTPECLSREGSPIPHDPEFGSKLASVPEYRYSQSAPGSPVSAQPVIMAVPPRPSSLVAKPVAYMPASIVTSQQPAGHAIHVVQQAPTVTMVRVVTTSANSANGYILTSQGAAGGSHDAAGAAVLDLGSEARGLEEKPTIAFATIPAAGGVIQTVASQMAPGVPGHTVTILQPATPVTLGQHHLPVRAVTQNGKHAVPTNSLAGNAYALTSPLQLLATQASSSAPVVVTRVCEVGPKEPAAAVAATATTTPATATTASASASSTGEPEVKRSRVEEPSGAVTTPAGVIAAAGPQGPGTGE
Chain of UniProt O15347 (O15347 whole entry, looked up): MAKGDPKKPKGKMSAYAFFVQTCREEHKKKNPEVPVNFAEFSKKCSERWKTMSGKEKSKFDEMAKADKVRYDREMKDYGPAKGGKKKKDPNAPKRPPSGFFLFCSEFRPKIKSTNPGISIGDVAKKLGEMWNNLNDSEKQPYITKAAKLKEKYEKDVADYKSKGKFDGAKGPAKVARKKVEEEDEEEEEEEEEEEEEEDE

| Target | log2 fold change [1] | log2 fold change [2] | log2 fold change [3] | log2 fold change [4] | log2 fold change [5] | log2 fold change [6] | log2 fold change [7] | log2 fold change [8] | log2 fold change [9] | log2 fold change [10] | log2 fold change [11] |
| --- | --- | --- | --- | --- | --- | --- | --- | --- | --- | --- | --- |
| HDHD2 (UniProt Q9H0R4) | 0.091 | -0.016 | -0.023 | 0.048 | -0.01 | -0.018 | 0.033 | -0.007 | 0.131 | -0.012 | -0.069 |
| H1FX (UniProt Q92522) | 0.248 | 0.165 | 0.153 | 0.118 | -0.072 | 0 | -0.122 | 0.078 | 0.227 | -0.12 | 0.02 |
| GTF2A2 (UniProt P52657) | 0.023 | -0.028 | -0.038 | -0.008 | 0.03 | -0.044 | 0.058 | -0.008 | -0.014 | 0 | 0.014 |
| FOXK1 (UniProt P85037) | 0.497 | 0.201 | 0.38 | 0.096 | 0 | -0.15 | 0.023 | 0.512 | -1.33 (active) | -0.031 | 0.262 |
| HMGB3 (UniProt O15347) | 0.025 | 0.153 | 0.143 | 0.136 | -0.032 | -0.044 | -0.159 | -0.068 | -0.043 | 0.146 | 0.097 |
| GNAS (UniProt Q5JWF2) | -0.133 | -0.009 | 0.002 | -0.004 | -0.058 | -0.022 | -0.043 | -0.018 | -0.007 | -0.045 | 0.052 |
| HEXB (UniProt P07686) | 0.003 | -0.051 | -0.145 | -0.034 | 0.004 | -0.042 | 0.033 | 0.007 | -0.034 | -0.003 | -0.026 |
| GTF3A (UniProt Q92664) | -0.04 | -0.095 | 0.046 | -0.098 | -0.013 | 0.026 | 0.06 | 0.043 | 0.011 | -0.072 | 0.033 |
| HTATIP2 isoform 3 (UniProt Q9BUP3) | -0.047 | 0.036 | -0.07 | -0.037 | -0.006 | 0.038 | 0.05 | 0.01 | -0.066 | -0.045 | 0.003 |
| H2AZ1 (UniProt P0C0S5) | 0.067 | 0.258 | 0.444 | -0.038 | 0.135 | 0.19 | -0.058 | 0 | 0.086 | -0.032 | -0.001 |
| IDH3A (UniProt P50213) | 0 | -0.033 | -0.062 | -0.005 | -0.025 | -0.029 | 0.023 | -0.034 | -0.021 | 0.011 | -0.024 |
| GMEB1 (UniProt Q9Y692) | 0.066 | -0.072 | -0.047 | 0.027 | 0.073 | 0.001 | 0.057 | 0.112 | -0.053 | -0.004 | -0.027 |
| FUBP3 (UniProt Q96I24) | -0.023 | 0.024 | -0.048 | -0.011 | 0.003 | 0.062 | -0.005 | 0.045 | 0.186 | 0.006 | 0.022 |
| GATA1 (UniProt P15976) | 0.009 | 0.012 | -0.018 | 0.059 | -0.084 | -0.164 | -0.166 | 0.065 | -0.039 | -0.096 | 0.102 |
| FNTA (UniProt P49354) | 0.009 | 0.061 | 0.028 | 0 | -0.02 | 0.004 | -0.02 | 0.016 | -0.001 | 0.696 (active) | 0.111 |
| HMG20A (UniProt Q9NP66) | 0 | 0.126 | -0.054 | -0.056 | 0.064 | 0.09 | 0.072 | 0.069 | 0 | -0.167 | -0.049 |
| GAPVD1 isoform 6 (UniProt Q14C86) | 0.009 | -0.077 | -0.139 | -0.073 | 0.049 | 0.063 | 0.087 | 0.124 | 0.003 | -0.048 | 0.045 |
| FKBP4 (UniProt Q02790) | 0.005 | -0.071 | -0.114 | -0.053 | 0.039 | 0.035 | 0.072 | 0.01 | -0.02 | -0.029 | -0.019 |
| HLTF (UniProt Q14527) | -0.025 | 0.037 | -0.067 | -0.043 | 0.069 | -0.012 | 0.008 | -0.095 | -0.073 | -0.101 | 0.045 |
| GIGYF2 (UniProt Q6Y7W6) | -0.102 | -0.062 | -0.046 | -0.079 | 0.024 | 0.103 | 0.06 | -0.004 | -0.016 | -0.065 | -0.02 |
| GNS (UniProt P15586) | 0.002 | 0 | -0.109 | 0.01 | -0.006 | -0.036 | 0.019 | -0.026 | -0.049 | 0.003 | 0.002 |
| GUSB (UniProt P08236) | -0.044 | 0.029 | 0.047 | 0.067 | -0.066 | 0.049 | 0.148 | -0.011 | 0.057 | -0.059 | 0.11 |
| FUCA2 (UniProt Q9BTY2) | 0.004 | -0.037 | -0.499 (active) | 0.013 | -0.03 | -0.033 | 0.042 | 0.032 | 0.032 | -0.551 (active) | -0.016 |
| HMGCR isoform 3 (UniProt P04035) | 0.184 | -0.115 | 0.048 | -0.022 | 0.082 | -0.019 | -0.175 | -0.08 | 0.15 | 0.081 | -0.29 |
| GSR (UniProt P00390) | 0.008 | -0.046 | 0 | -0.03 | -0.011 | 0.019 | 0.028 | -0.027 | -0.023 | 0.018 | -0.047 |

— the supplement of paper PMC10849652
